CYP2C19 inh – blockers of cytochrome P450 2C19 activity – biochemical, luminescence, ADME assay, primary screen. CYP2C19 Supersomes, luciferin-H EGE luminescence, 30 min. inhibition, % at 5 µM. AID 778, 2007. actives 21% (n = 96,000);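 active = CYP2C19 inhibition above a set limit at 5 µM in the primary screen, cut at about 50% in these data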;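 note: plate controls were negative control wells for no effect and 2.5 mM tranylcypromine positive control for full effect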
PostGolgi yeast – phenotypic screen on post-Golgi transport, primary screen | post-Golgi transport phenotypic cell assay | inhibition, % at 10 µM | actives 0.9% (n = 98,000) | AID 739, 2007;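 note: yeast cells grown in 1536-well plates; yeast grown about 18 h at 30C before absorbance read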
CYP2C9 activ – human CYP2C9 activators, primary screen, biochemical, luminescence; AID 1024, 2008; activation factor at 5 µM; recombinant CYP2C9, luciferin-H conversion; stronger effect = higher value; factor 1 = untreated enzyme, 0 = blocked; actives 1.4% (n = 96,000);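 active = activation factor of 2 or more for CYP2C9 at a 5 µM dose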;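 note: 0 = sulfaphenazole-blocked wells and 1 = vehicle-only wells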
Target sequence (P11712 whole entry, looked up): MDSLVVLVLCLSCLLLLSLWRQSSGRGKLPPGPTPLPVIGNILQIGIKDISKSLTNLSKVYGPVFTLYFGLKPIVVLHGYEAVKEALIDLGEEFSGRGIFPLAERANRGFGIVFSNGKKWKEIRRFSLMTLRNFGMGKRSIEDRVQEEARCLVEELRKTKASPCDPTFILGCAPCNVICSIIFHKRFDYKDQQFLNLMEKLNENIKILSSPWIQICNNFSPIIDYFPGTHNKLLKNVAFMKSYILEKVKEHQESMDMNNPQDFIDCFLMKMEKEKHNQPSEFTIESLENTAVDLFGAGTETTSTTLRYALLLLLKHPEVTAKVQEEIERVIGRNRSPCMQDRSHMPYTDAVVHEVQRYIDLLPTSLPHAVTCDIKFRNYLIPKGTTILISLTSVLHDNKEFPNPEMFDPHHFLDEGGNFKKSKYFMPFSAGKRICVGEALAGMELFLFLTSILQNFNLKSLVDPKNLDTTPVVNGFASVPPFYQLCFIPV
CYP2C19 act – human CYP2C19 activators, primary screen, biochemical, luminescence | recombinant CYP2C19, luciferin-H EGE luminescence; stronger effect = higher value; 0 = fully inhibited enzyme, 1 = untreated enzyme | activation factor at 5 µM | AID 1025, 2008 | Cytochrome P450 2C19 (Homo sapiens), P33261 | 96,000 tested, under 10 active;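 active = activation factor of at least 2 at 5 µM in the primary screen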;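 note: 0 = wells with 2.5 mM tranylcypromine and 1 = vehicle-only wells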
CYP2C9 inh – blockers of cytochrome P450 2C9 activity – biochemical, luminescence, ADME assay, primary screen | P11712 | CYP2C9 Supersomes, luciferin-H conversion | inhibition, % at 5 µM | actives 20% (n = 96,000) | AID 777, 2007;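 active = blocking of liver enzyme CYP2C9 beyond about 50% at 5 µM, limit read from the data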
PostGolgi ctrl – growth inhibition of yeast control strain, primary screen, counter-screen for post-Golgi transport modulator project; inhibition, % at 10 µM; actives 5% (n = 98,000); efflux-deficient yeast background strain, growth absorbance A615, 16 h
Starred values were filed as active, the others as inactive. Rows were chosen to be rich in hits. Some 32% of all compounds tested hit in one or more screens of this group. Cut-off read from the data, not from the text of the source, unless noted: active = inhibition above about 30%; inactive = the rest.

`O=C(C1CCCCN1S(=O)(=O)c1ccccc1)N1CCN(Cc2ccccc2)CC1` (stereo not given) gave CYP2C19 inh 62*, PostGolgi yeast -3, CYP2C9 activ 1.1, CYP2C19 act 0.4, CYP2C9 inh -11 and PostGolgi ctrl 3.
For COc1cccc(Nc2nc3ccccc3nc2NS(=O)(=O)c2cccs2)c1 the results were CYP2C19 inh 1, PostGolgi yeast -4, CYP2C9 activ 0.8, CYP2C19 act 1, CYP2C9 inh 17 and PostGolgi ctrl 23.
Cc1ccccc1S(=O)(=O)Cc1ccc(C(=O)NC(C)c2ccc3c(c2)OCCO3)o1 (stereo not given) was read as CYP2C19 inh 99*, PostGolgi yeast 3, CYP2C9 activ 0, CYP2C19 act 0, CYP2C9 inh 98* and PostGolgi ctrl 11.
`Clc1ccc(Cn2ncc3c(NCc4ccco4)ncnc32)c(Cl)c1` gave CYP2C19 inh 22, PostGolgi yeast 6, CYP2C9 activ 2.8*, CYP2C19 act 0.8, CYP2C9 inh -180 and PostGolgi ctrl 39*.
COc1ccc(CSC(=N)N)cc1[N+](=O)[O-] was read as CYP2C19 inh 51*, PostGolgi yeast 4, CYP2C9 activ 0.4, CYP2C19 act 0.5, CYP2C9 inh 62* and PostGolgi ctrl 5.
For COc1cccc(C2C=C(c3ccc(OC)cc3OC)Nc3nnnn32)c1 (stereo not given) the results were CYP2C19 inh 58*, PostGolgi yeast -4, CYP2C9 activ 0.2, CYP2C19 act 0.4, CYP2C9 inh 77* and PostGolgi ctrl 18.
For COc1cc(C(=O)NCc2nnc(SCC(=O)NCc3ccccc3)o2)cc(OC)c1OC the results were CYP2C19 inh 0, PostGolgi yeast 2, CYP2C9 activ 0.7, CYP2C19 act 1, CYP2C9 inh 29 and PostGolgi ctrl 15.
N#C/C(=C\c1cc([N+](=O)[O-])c(N2CCCCC2)cc1N1CCCCC1)c1nn(-c2ccccc2)c(N)c1C#N was read as CYP2C19 inh 69*, PostGolgi yeast -4, CYP2C9 activ 0, CYP2C19 act 0.3, CYP2C9 inh 97* and PostGolgi ctrl -1.
`COc1ccc(Cn2nc(C)cc2C)cc1OC` gave CYP2C19 inh 40, PostGolgi yeast -13, CYP2C9 activ 0.9, CYP2C19 act 0.6, CYP2C9 inh 8 and PostGolgi ctrl 1.
O=C(c1ccco1)N1CCN(C/C=C/c2ccccc2)CC1 was read as CYP2C19 inh 13, PostGolgi yeast -5, CYP2C9 activ 1, CYP2C19 act 0.9, CYP2C9 inh 3 and PostGolgi ctrl -16.
For Cc1cc(NC(=O)CSc2nnc(CNc3ccc(F)cc3)n2C2CCCCC2)no1 the results were CYP2C19 inh 0, PostGolgi yeast -2, CYP2C9 activ 0.9, CYP2C19 act 1, CYP2C9 inh 14 and PostGolgi ctrl -10.
`COC(=O)c1cc(Br)c(=O)n(-c2ccccc2F)c1` gave CYP2C19 inh 51*, PostGolgi yeast -14, CYP2C9 activ 1, CYP2C19 act 0.5, CYP2C9 inh -2 and PostGolgi ctrl -7.
`CCCCCOC(=O)C1[C@H]2C(=O)N(CCCOC)C[C@]23C=C[C@H]1O3` (stereo not given in full) gave CYP2C19 inh -3, PostGolgi yeast 1, CYP2C9 activ 1, CYP2C19 act 1, CYP2C9 inh 0 and PostGolgi ctrl 1.
CCN(CC)S(=O)(=O)c1ccc(C(=O)OC2CCCCC2CN(C)C)cc1 (stereo not given) was read as CYP2C19 inh 8, PostGolgi yeast -3, CYP2C9 activ 0.5, CYP2C19 act 0.9, CYP2C9 inh 50* and PostGolgi ctrl -3.
Screening O=C(NCc1ccco1)c1ccccc1NS(=O)(=O)c1ccc(Cl)s1 returned CYP2C19 inh -17, PostGolgi yeast -6, CYP2C9 activ 0, CYP2C19 act 1.2, CYP2C9 inh 97* and PostGolgi ctrl 16.
O=[N+]([O-])c1ccc(Cl)c(/C=N/Nc2nc(N3CCOCC3)nc(N3CCOCC3)n2)c1 was read as CYP2C19 inh 19, PostGolgi yeast -2, CYP2C9 activ 0.9, CYP2C19 act 0.8, CYP2C9 inh 12 and PostGolgi ctrl -7.
Cc1ccc(S(=O)(=O)c2ccc(Cl)cc2)cc1S(=O)(=O)N1CCN(C)CC1 was read as CYP2C19 inh 14, PostGolgi yeast -10, CYP2C9 activ 0.9, CYP2C19 act 0.9, CYP2C9 inh 8 and PostGolgi ctrl 1.
For CCCc1nc(NCc2ccncc2)c2nnn(Cc3ccccc3F)c2n1 the results were PostGolgi yeast 1 and PostGolgi ctrl 6.
Screening COc1cc2c(cc1OC)CN(C(=O)C(C)(C)C)CC2 returned CYP2C19 inh 40, PostGolgi yeast -4, CYP2C9 activ 1, CYP2C19 act 0.6, CYP2C9 inh 2 and PostGolgi ctrl -3.
Cc1cc(C)cc(N(CC(=O)Nc2cccc(C)n2)S(=O)(=O)c2c(C)noc2C)c1 was read as PostGolgi yeast -1 and PostGolgi ctrl 12.
`CCOC(=O)c1ccc(CC(=O)c2oc3cc(O)ccc3c2C)o1` gave CYP2C19 inh 28, PostGolgi yeast -1, CYP2C9 activ 0.3, CYP2C19 act 0.7, CYP2C9 inh 66* and PostGolgi ctrl -4.
Cc1c(C(=O)N2CCN(c3ccccc3F)CC2)sc2ncn(CC(=O)N3CCOCC3)c(=O)c12 was read as CYP2C19 inh 3, PostGolgi yeast 2, CYP2C9 activ 0.9, CYP2C19 act 1, CYP2C9 inh 11 and PostGolgi ctrl -3.
Screening Cc1ccc(CNc2cnccn2)cc1 returned CYP2C19 inh 38, PostGolgi yeast 19, CYP2C9 activ 0.7, CYP2C19 act 0.6, CYP2C9 inh 32 and PostGolgi ctrl 4.
For Cc1nc(C)c(C(=O)N/N=C/c2c[nH]c3ccccc23)s1 the results were CYP2C19 inh 3, PostGolgi yeast 2, CYP2C9 activ 1.2, CYP2C19 act 1, CYP2C9 inh -20 and PostGolgi ctrl 1.
Screening COc1cc(C(=O)OCc2cc3ccccc3[nH]c2=O)cc(OC)c1OC returned PostGolgi yeast 0 and PostGolgi ctrl -4.
COc1cc(C)ccc1OCCOc1ccccc1Cl was read as CYP2C19 inh 70*, PostGolgi yeast -16, CYP2C9 activ 0.7, CYP2C19 act 0.3, CYP2C9 inh 28 and PostGolgi ctrl 5.
`Cc1ccccc1-n1cnc2cc(NCc3cccs3)ccc21` gave CYP2C19 inh 54*, PostGolgi yeast 3, CYP2C9 activ 0.7, CYP2C19 act 0.5, CYP2C9 inh 27 and PostGolgi ctrl 12.
For CN(C)c1ccc(C(=O)c2ccccc2C(=O)O)c(O)c1 the results were CYP2C19 inh -9, PostGolgi yeast 0, CYP2C9 activ 1, CYP2C19 act 1.1, CYP2C9 inh 2 and PostGolgi ctrl 7.

Screening results (PubChem BioAssay)
